Data on 40 compounds can be found in PubChem BioAssay (NCATS).

Activity calls are given as the source filed them. A call without a number means that no potency is given here. Calls come from the whole dose curve; as a rule, active = well fitted curve in the direction sought with a large enough effect; inconclusive = small, poorly fitted or top-dose-only effect, or another doubt; inactive = no such curve, though single readings can be large or run the other way.

Chain of Hexokinase-4 (Homo sapiens) + Glucokinase regulatory protein (Homo sapiens) (P35557 whole entry, looked up): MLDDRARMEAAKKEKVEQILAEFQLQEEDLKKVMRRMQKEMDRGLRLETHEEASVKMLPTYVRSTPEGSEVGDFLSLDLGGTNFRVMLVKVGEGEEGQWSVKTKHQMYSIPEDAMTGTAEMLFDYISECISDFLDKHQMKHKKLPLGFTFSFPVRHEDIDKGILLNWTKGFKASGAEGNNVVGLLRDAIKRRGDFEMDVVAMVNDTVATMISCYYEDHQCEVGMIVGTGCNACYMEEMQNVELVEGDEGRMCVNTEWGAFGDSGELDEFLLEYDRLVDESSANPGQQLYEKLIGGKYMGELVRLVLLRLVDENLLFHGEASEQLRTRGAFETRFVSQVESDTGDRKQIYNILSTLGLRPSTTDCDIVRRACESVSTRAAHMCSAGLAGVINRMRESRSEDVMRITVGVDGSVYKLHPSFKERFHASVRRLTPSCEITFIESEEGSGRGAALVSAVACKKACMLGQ
Chain of Hexokinase-4 (Homo sapiens) + Glucokinase regulatory protein (Homo sapiens) (Q14397 whole entry, looked up): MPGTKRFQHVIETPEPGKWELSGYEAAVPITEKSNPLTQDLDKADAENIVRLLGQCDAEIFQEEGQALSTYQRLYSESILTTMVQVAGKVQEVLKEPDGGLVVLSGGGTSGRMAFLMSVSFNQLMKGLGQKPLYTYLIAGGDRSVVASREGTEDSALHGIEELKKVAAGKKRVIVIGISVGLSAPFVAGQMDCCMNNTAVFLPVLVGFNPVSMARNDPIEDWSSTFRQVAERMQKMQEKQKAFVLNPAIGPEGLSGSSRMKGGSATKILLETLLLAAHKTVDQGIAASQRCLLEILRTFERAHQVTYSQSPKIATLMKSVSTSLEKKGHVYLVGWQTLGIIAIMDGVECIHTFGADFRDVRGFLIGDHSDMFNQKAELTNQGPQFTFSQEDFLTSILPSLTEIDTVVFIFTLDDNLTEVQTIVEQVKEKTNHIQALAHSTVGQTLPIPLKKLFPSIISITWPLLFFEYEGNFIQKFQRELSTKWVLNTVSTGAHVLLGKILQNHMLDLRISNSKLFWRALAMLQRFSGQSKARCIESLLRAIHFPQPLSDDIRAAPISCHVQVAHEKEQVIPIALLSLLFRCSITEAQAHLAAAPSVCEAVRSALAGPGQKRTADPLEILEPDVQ

This assay addresses Hexokinase-4 (Homo sapiens) + Glucokinase regulatory protein (Homo sapiens) (UniProt P35557+Q14397). As to the kind of experiment: qHTS assay for inhibitors of recombinant human GCK-GKRP interaction: ADP-Glo assay (AID 743206). The following applies: ADP-Glo luminescence, 60 min; series mostly up to 76.9 µM. The text has this: Glucokinase (GCK) is a glucose sensor in hepatocytes and pancreatic beta-cells. Hepatic GCK is regulated by glucokinase regulatory protein (GKRP), which is predominantly localized to the liver. GKRP binds to GCK inhibiting its activity in the fasting state while in the presence of glucose the GKRP is displaced. There is an additional layer of regulation by fructose 1-phosphate and fructose 6-phosphate, which inhibit and enhance the GCK-GKRP interaction, respectively. GCK plays a role in glucose homeostasis and there is an interest in the development of strategies to activate GCK to lower blood glucose levels in type 2 diabetes. To date the majority of effort has focused on direct activation of GCK and the assays developed herein look to activate GCK by inhibiting its binding to GKRP. A compound that inhibits the interaction of GCK with GKRP could be important for the treatment of diabetes and can also be used as a tool compound to further elucidate GCK-GKRP biology. To that end, we have developed a sensitive HTS biochemical assay where in GCK activity is coupled to luciferase to interrogate the GCK-GKRP interaction. This assay was screened against a small compound library to look for modulators of activity.
2 uL of 15 nM GST-GCK and 15 nM FLAG-GKRP proteins with 2 uM S6P (columns 1-2, 4-48; Millipore, Billerica, MA) are dispensed into Greiner, white solid-bottom 1536-well assay plates; columns 3 receive buffer without GCK as a control for maximum inhibition. Compounds (23 nL) are then transferred via Kalypsys pin tool equipped with 1536-pin array (10 nL slotted pins, V&P Scientific, San Diego, CA). The library compounds are in columns 5-48 and columns 1-4 serve as controls with DMSO in columns 1 and 3 and 26 mM 1:1.5 fold serial of gluckokinase activator (GKA-EMD) in column 2 and 26 mM of the glucokinase activator (GKA-EMD) in column 4. Following addition of compound, 1 uL of ATP […] is added, and the plate is incubated for 60 minutes at room temperature. The amount of ADP is then quantified by the ADP-Glo Kit (Promega, Madison, WI). First, 2 uL of the first kit reagent is added, and the reaction is incubated for 45 minutes; then, 4 uL of the second kit reagent are added and the reaction is incubated for 30 minutes at which time the luminescence is read on a Viewlux plate reader (Perkin-Elmer, Waltham, MA). The final concentration of reagents in the reaction are 0.4 mM ATP, 25 mM Hepes pH 7.6, 25 mM KCl, 2 mM MgCl2, 1 mM DTT, 0.025% BSA, 0.01% Tween 20, 5 mM glucose. Data are normalized to DMSO-treated control columns with (maximum signal) and without (minimum signal) enzyme.
A general note: qHTS replaces the single test concentration by a dilution series.
On to `NC(C(=O)N[C@@H]1C(=O)N2C(C(=O)O)=C(Cl)CS[C@H]12)c1ccccc1` (stereo not given in full), for which the Potency entry is “inactive”. Turning to `CC1CNCCN1S(=O)(=O)c1cccc2cnccc12` (stereo not given), the Potency result is “inactive”. Consider `CC(C)NC[C@H](O)COc1ccc(CC(N)=O)cc1`, for which the Potency entry was “inactive”.

Turning to `OC[C@H]1O[C@@H](n2cnc3cncnc32)[C@H](O)[C@@H]1O`, the Potency result was “inactive”. The entry for `C=CCn1c(=O)c2c(nc(-c3ccc(S(=O)(=O)O)cc3)n2C)n(C)c1=O` is “inactive”. The entry for `C=C1C(=O)O[C@@H]2[C@H]3O[C@]3(C)CCC=C(C)CC[C@@H]12` is “inactive”; for `NC1CONC1=O` (stereo not given) it is “inactive”; for `C/C(=C\c1ccc(C(=O)O)cc1)c1ccc2c(c1)C(C)(C)CCC2(C)C` it is “inactive”. For `c1ccc2nc(C3=NCCN3)ccc2c1`, the Potency result was “inactive”. The entry for `Nc1ncnc2c1ncn2C1CCCO1` (stereo not given) is “inactive”. In the case of `CCCCCC(O)CCCC(=O)O` (stereo not given), the Potency result was “inactive”. The entry for `O=C(O)c1ccccc1Nc1cccc(OCc2ccc3ccccc3n2)c1` is “inactive”; for `NC(N)=[N+]1CCc2ccccc2C1` it is “inactive”; for `COC1(C2=NCCN2)COc2ccccc2O1` (stereo not given) it is “inactive”. The entry for `CCCC[C@@]1(C2CCCC2)Cc2cc(OCC(=O)O)c(Cl)c(Cl)c2C1=O` is “inactive”; for `CC(N)=NCCCC[C@@H](N)C(=O)O` it is “inactive”. In the case of `NOCC(=O)O`, the Potency entry was “inactive”. The entry for `CC[C@@H]1Cc2cc(O)ccc2C2=C1c1ccc(O)cc1C[C@H]2CC` is “inactive”; for `N[C@@H](CS(=O)O)C(=O)O` it is “inactive”; for `C=CC1(C)CC(=O)C2(O)C(C)(O1)C(OC(C)=O)C(O)C1C(C)(C)CCC(O)C12C` (stereo not given) it is “inactive”. On to `CC(C)NCC(O)COc1ccc(CC(N)=O)cc1` (stereo not given), for which the Potency result was “inactive”. The entry for `CCc1ccc2c(-c3cccc(Cl)c3)nc(=O)n(CC)c2n1` is “inactive”. The entry for `OC1(c2ccc(Cl)cc2)CCN(Cc2c[nH]c3ccccc23)CC1` is “inactive”.

Regarding `CCCCS(=N)(=O)CC[C@H](N)C(=O)O` (stereo not given in full), the Potency result is “inactive”. `N[C@H](C(=O)O)[C@H](O)C(=O)O`: the Potency entry is “inactive”. The entry for `CC(O)C(O)[C@H]1CNc2nc(N)[nH]c(=O)c2N1` (stereo not given in full) is “inactive”; for `COc1cc(/C=C(\C#N)C(=O)Nc2nnc(C(F)(F)F)s2)ccc1OCc1ccc(C(F)(F)F)cc1C(F)(F)F` it is “inactive”; for `COc1ccc2c(c1)CCC1C2CC[C@@]2(C)C1CC[C@@H]2NCCCCCCN1C(=O)C=CC1=O` (stereo not given in full) it is “inactive”. The entry for `c1ccc(C(NCCNC(c2ccccc2)c2ccccc2)c2ccccc2)cc1` is “inactive”.

Take `N=S(=O)(O)Cc1noc2ccccc12`: the Potency result is “inactive”. The entry for `NCC(O)C1CCCCCCC1` (stereo not given) is “inactive”; for `CC1=C(C(=O)O)N2C(=O)[C@@H](NC(=O)C(N)C3=CCC=CC3)[C@H]2SC1` (stereo not given in full) it is “inactive”. The entry for `N[C@H](C(=O)O)[C@H]1C[C@@H]1C(=O)O` is “inactive”; for `CC(C)C[C@H](NC(=O)C1OC1C(=O)O)C(=O)NCCCCN=C(N)N` (stereo not given in full) it is “inactive”. In the case of `CCN1C(=O)C=CC1=O`, the Potency result was “inactive”.

On to `NC1(C(=O)O)CCc2cc(C(=O)O)ccc21` (stereo not given), for which the Potency result was “inactive”.

As for `O=c1ccn([C@@H]2O[C@H](COP(=O)(O)OP(=O)(O)O)[C@@H](O)[C@H]2O)c(=O)[nH]1`, the Potency result is “inactive”. Take `CC#CCOC(=O)c1c(C)nc2sc3c(c2c1N)CCC(O)C3` (stereo not given): the Potency result is “inactive”.

Take `CN(C)CCC(c1ccc(Br)cc1)c1ccccn1` (stereo not given): the Potency result was “inactive”. Regarding `CC[C@H](NC(=O)c1c(C)c(-c2ccccc2)nc2ccccc12)c1ccccc1`, the Potency result is “inactive”.
